Measured values as given in PubChem BioAssay (NCI).
Compounds without any hit were thinned out: in the full panel of roughly 79,000, 15% have a hit. A number with no mark means an inactive call. Calls of active or inactive are those of the source. No stated cut-off is given here; in the data, active means growth inhibition above about 70%; inactive means the rest.

What was measured:
[1] = NCI Yeast Anticancer Drug Screen. Data for the rad50 strain (AID 155);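 further: 0% = growth of vehicle-only cultures of the same strain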; details: S. cerevisiae rad50 strain growth inhibition, stronger effect = higher value
Summary of the method: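 Yeast carrying a defined DNA repair defect were exposed to test compounds, and growth was compared with vehicle-treated controls to give percent inhibition.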

[2] = NCI Yeast Anticancer Drug Screen. Data for the mec2-1 strain (AID 157); details: S. cerevisiae mec2-1 strain, stronger effect = higher value
Summary of the method: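 Yeast mec2-1 mutant treated with compound. Readout: growth inhibition vs vehicle controls.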

[3] = NCI Yeast Anticancer Drug Screen. Data for the sgs1 mgt1 strain (AID 161);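 further: 0% = growth of cultures given vehicle only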; details: S. cerevisiae sgs1 mgt1 strain, stronger effect = higher value
Summary of the method: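 Mutant yeast exposed to compound; growth scored against vehicle-only wells.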

[4] = NCI Yeast Anticancer Drug Screen. Data for the cln2 rad14 strain (AID 165);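 further: 0% = growth equal to vehicle treated cultures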; details: S. cerevisiae cln2 rad14 strain, stronger effect = higher value
Summary of the method: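 cln2 rad14 yeast strain; compound exposure; growth inhibition read vs vehicle controls.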

[5] = NCI Yeast Anticancer Drug Screen. Data for the bub3 strain (AID 167); details: S. cerevisiae bub3 mutant strain, stronger effect = higher value
Summary of the method: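 Compounds were applied to a genetically altered yeast strain carrying a cell-cycle control defect. Growth inhibition was scored against vehicle-treated controls.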

[6] = NCI Yeast Anticancer Drug Screen. Data for the mlh1 rad18 strain (AID 175); details: S. cerevisiae mlh1 rad18 strain growth inhibition, stronger effect = higher value
Summary of the method: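 Yeast w/ defined DNA-repair lesions; compound exposure; growth vs vehicle controls → % inhibition.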

[7] = at 5.0 µM (retest, dose inferred, filed as 0.5)
[8] = at 50.0 µM (retest, dose inferred, filed as 5.0)

Structure (SMILES)	growth inhibition [1, 7]	growth inhibition [1, 8]	growth inhibition ([1]; at 50.0 µM)	growth inhibition [2, 7]	growth inhibition [2, 8]	growth inhibition ([2]; at 50.0 µM)	growth inhibition [3, 7]	growth inhibition [3, 8]	growth inhibition ([3]; at 50.0 µM)	growth inhibition [4, 7]	growth inhibition [4, 8]	growth inhibition ([4]; at 50.0 µM)	growth inhibition [5, 7]	growth inhibition [5, 8]	growth inhibition ([5]; at 50.0 µM)	growth inhibition [6, 7]	growth inhibition [6, 8]	growth inhibition ([6]; at 50.0 µM)
COc1ccc2c(c1)C(N)=C(c1ccccc1)C2=O	14%	15%	70.2% (active)	16%	8%	28.2%	16%	28%	63.1%	17%	10%	0.55%	24%	19%	59.2%	21%	9%	-31.8%
O=C(O)CCCOc1cc(-c2ccccc2F)nc2cc3c(cc12)OCO3	11%	36%	76.8% (active)	3%	31%	80.8% (active)	13%	27%	71% (active)	5%	46%	71.3% (active)	9%	47%	77.9% (active)	7%	52%	54%
S=C=Nc1ccc(N2CCOCC2)cc1	96% (active)	99% (active)	99.3% (active)	31%	100% (active)	99.7% (active)	41%	99% (active)	99.7% (active)	10%	99% (active)	96.3% (active)	26%	98% (active)	99.2% (active)	33%	99% (active)	99.2% (active)
CCN1CCCC(Nc2cc(C)nc(/N=C(/N)Nc3ccc(Cl)c(Cl)c3)n2)C1 (configuration not stated)	48%	96% (active)	90% (active)	32%	98% (active)	92% (active)	48%	97% (active)	86.7% (active)	55%	86% (active)	82.7% (active)	29%	96% (active)	83.6% (active)	57%	97% (active)	83.2% (active)
O=C(/C=C/c1ccccc1)CCC1C(=O)c2ccccc2C1=O	24%	40%	3.25%	10%	33%	-9%	14%	42%	1.05%	10%	20%	17.8%	12%	51%	-12.6%	22%	50%	4.6%
COC1CC(C)C(OC)c2cc(O)cc(c2O)NC(=O)/C(C)=C/C=C\C(C)C(OC(N)=O)/C(C)=C\C(C)C1OC (configuration not stated)	94% (active)	97% (active)	91.2% (active)	95% (active)	97% (active)	92.5% (active)	97% (active)	98% (active)	91.3% (active)	88% (active)	95% (active)	89.8% (active)	97% (active)	98% (active)	90.7% (active)	96% (active)	97% (active)	90% (active)
CCOC(=O)COc1cc(-c2ccccc2F)nc2cc3c(cc12)OCO3	9%	24%	14.7%	4%	6%	15.1%	-16%	-9%	47.2%	8%	15%	23.6%	-29%	36%	65.8%	12%	26%	17.6%
CN1CCc2cc3c(c4c2C1C(O)c1ccccc1-4)OCO3 (configuration not stated)	17%	32%	31.4%	12%	9%	17.7%	9%	7%	26.6%	7%	17%	31.8%	7%	27%	36.6%	13%	11%	15%
O=C1C=C(Cl)C(=O)c2ccccc21	90% (active)	99% (active)	99% (active)	35%	100% (active)	99% (active)	30%	99% (active)	99.3% (active)	31%	98% (active)	99.1% (active)	47%	99% (active)	98.8% (active)	53%	99% (active)	99% (active)
CCCCCCCCCCCC[n+]1ccc(CCCCCCCCC)cc1	99% (active)	99% (active)	99% (active)	100% (active)	99% (active)	99.3% (active)	100% (active)	99% (active)	99.5% (active)	98% (active)	99% (active)	98.5% (active)	100% (active)	99% (active)	98.8% (active)	99% (active)	99% (active)	97.6% (active)
NC(=S)N/N=C\c1nccc2c(C(F)(F)F)cccc12	-4%	96% (active)	89% (active)	2%	96% (active)	91.4% (active)	6%	96% (active)	90.5% (active)	-10%	94% (active)	88.2% (active)	-5%	95% (active)	89.7% (active)	7%	95% (active)	89.2% (active)
COc1ccc(Nc2nc3ccc(C(F)(F)F)cc3nc2C(=O)O)cc1	10%	51%	30.6%	13%	46%	42.9%	21%	22%	40.6%	31%	37%	68.3%	7%	12%	60.5%	9%	48%	54.5%
N=C1C=C(N)C(=O)c2ccccc21	29%	87% (active)	97.5% (active)	16%	40%	65.5%	25%	80% (active)	93.8% (active)	12%	54%	75.9% (active)	31%	85% (active)	94.3% (active)	20%	83% (active)	95% (active)
CCOc1cc2c(cc1O)/C(=N\OC)C[C@@H]1[C@@H]2CC[C@]2(C)[C@@H](O)CC[C@@H]12	16%	59%	13.9%	0%	42%	-2.45%	5%	86% (active)	9.8%	23%	67%	24.8%	25%	71% (active)	13.6%	16%	68%	79.1% (active)
COc1cc(N(CCC#N)CCC#N)ccc1/C(N=Nc1ccc(C(=O)O)cc1)=N/NC(=O)c1cc(Br)ccc1O	9%	26%	74.8% (active)	12%	24%	62.1%	-13%	20%	25.7%	6%	12%	34%	14%	40%	59.2%	8%	21%	50.3%
CC(=O)Nc1ccc(C(=O)CCl)cc1	98% (active)	98% (active)	76.3% (active)	96% (active)	99% (active)	51.7%	98% (active)	99% (active)	99% (active)	87% (active)	93% (active)	51.6%	99% (active)	99% (active)	7.6%	98% (active)	99% (active)	94.7% (active)
CCCCC(C=O)(C=C=C(C)C)CC (configuration not stated)	-4%	28%	51.4%	-2%	0%	52.1%	0%	35%	61.3%	-7%	26%	36.4%	-13%	2%	66.3%	-32%	-4%	16.9%
CCCCCCCCCCCC[N+]1(CCCCCCCCCCCC)CCCC(C)C1 (configuration not stated)	99% (active)	99% (active)	88.8% (active)	100% (active)	94% (active)	91.3% (active)	100% (active)	99% (active)	91.1% (active)	99% (active)	99% (active)	88.1% (active)	99% (active)	99% (active)	90% (active)	99% (active)	99% (active)	88.7% (active)
N#CC1c2ccccc2C=CN1C(=O)CCCl (configuration not stated)	7%	41%	6.05%	2%	36%	34.2%	11%	34%	53.5%	8%	42%	17.1%	15%	74% (active)	74.3% (active)	-11%	38%	29.1%
